Assay results taken from the supplement of paper PMC6555819.

Assays:
Assay in all cases: PBM binding z-score (relative to random genomic background probes); higher = stronger binding; sequences stand for … in GC…GCGATTGACAGCGTAGAATGAAGG
[1] = test system: FXR:RXRa (NR concentration 270 nM, RXRa partner concentration 90 nM)
How it was run: (§1)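 On custom Agilent 4×180K arrays, double-stranded probes with 34-nt variable regions carried direct-repeat seeds, single-nucleotide variants, half-site ablations or random human genomic background. Ligand-free nuclear receptor dimers were applied for 1 h, and binding was read with antibodies against each partner (one per run). Binding z-scores come from regression-normalized fluorescence, with the random background probes as reference.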

[2] = test system: LXRa:RXRa (NR concentration 270 nM, RXRa partner concentration 90 nM)
How it was run: as §1

[3] = test system: LXRa homodimer (NR concentration 270 nM)
How it was run: as §1

[4] = test system: LXRb:RXRa (NR concentration 270 nM, RXRa partner concentration 90 nM)
How it was run: as §1

[5] = test system: LXRb homodimer (NR concentration 270 nM)
How it was run: as §1

[6] = test system: PPARa:RXRa (NR concentration 270 nM, RXRa partner concentration 90 nM)
How it was run: as §1

[7] = test system: PPARg:RXRa (NR concentration 180 nM, RXRa partner concentration 90 nM)
How it was run: as §1

[8] = test system: PPARg:RXRa 270nM:90nM, anti-RXR (NR concentration 270 nM, RXRa partner concentration 90 nM)
How it was run: as §1

[9] = test system: PPARg:RXRa 30nM:10nM, anti-RXR (NR concentration 30 nM, RXRa partner concentration 10 nM)
How it was run: as §1

[10] = test system: PPARg:RXRa 90nM:30nM, anti-RXR (NR concentration 90 nM, RXRa partner concentration 30 nM)
How it was run: as §1

Row | Sequence | PBM binding z-score [1] | PBM binding z-score [2] | PBM binding z-score [3] | PBM binding z-score [4] | PBM binding z-score [5] | PBM binding z-score [6] | PBM binding z-score [7] | PBM binding z-score [8] | PBM binding z-score [9] | PBM binding z-score [10]
1 | GCACATAGGTAATACAAGGTGAAAGTCCGATTGT | 0.681 | 2.96 | 0.0603 | 0.767 | -0.39 | 1.47 | 0.894 | 0.539 | 0.253 | 0.343
2 | GCTGCTAGGTCAACTGATTGTCAGCTAAAGCTCG | 4.09 | 2.79 | -0.17 | 2.06 | 0.0753 | 3.54 | 2.73 | 3.13 | 0.683 | 2.12
3 | CCTTACGTGTCACGAGGTTATAGCACGACGAGCG | 1.42 | 1.62 | 0.447 | 1.29 | 0.663 | 2.43 | 2.05 | 1.6 | 0.219 | 0.814
4 | AGAACGAGGGCAATGAGTTGACAGCACGGGTGGC | 0.329 | 0.24 | -0.349 | -0.388 | -0.581 | 1.24 | 1.38 | 0.8 | 0.0302 | 0.423
5 | TCTTGTAAATCAAAGGTTAAGAAAGCCGAAGCCT | 1.34 | 2.53 | 0.811 | 1.94 | 0.621 | 3.08 | 3.23 | 5.39 | 4.93 | 5.88
6 | TCATATAGGTAAAAGGTGAAAATCGGTGTGGTAA | 2.32 | 2.08 | 0.347 | 2.14 | 0.2 | 5.34 | 9.36 | 8.69 | 8.68 | 9.26
7 | CCTACTGGGCCATTCAGAGGTCATTAATCATATG | 2.24 | 3.76 | 5.48 | 3.81 | 0.468 | 3.74 | 1.99 | 2.79 | 0.44 | 2.02
8 | AGTCAAAGTTCATCTAGGGAACGTAAGATATGCT | 6.67 | 5.95 | 4.72 | 3.68 | 1.64 | 4.69 | 6.38 | 6.34 | 3.44 | 5.6
9 | ACTAGCATGCCAAGGGTCACTCAAGATTAGTCCG | 2.51 | 2.97 | 0.285 | 2.95 | 0.101 | 4.14 | 5.14 | 6.08 | 3.82 | 6.39
10 | GCTGTTAGTTGAAAGGGCAACCGAATGATTCTCG | 0.495 | 0.93 | -0.0723 | 0.717 | 0.0485 | 2.12 | 1.42 | 2.9 | 0.9 | 2.33
11 | TCTAGCAGGCTAGAGGGTCACTCAAGAGGTACGG | 1.01 | 0.938 | -0.529 | 0.868 | -1.08 | 2.4 | 1.05 | 2 | 1.9 | 1.98
12 | CCTTACGGGTCACTCCAGGTTATAGCCTCGGAGT | 4.87 | 7.57 | 1.87 | 5.01 | 0.105 | 4.56 | 3.61 | 3.83 | 1.17 | 2.46
13 | TCATATTGGTAAACAGGTGAAAGTCCGTAAGTTA | 1.17 | 0.929 | 0.49 | 1.15 | 0.247 | 1.66 | 0.821 | 2.67 | 4.04 | 3.3
14 | GCGACTGGGGTAAAGCAGGTTACCATAAGGTTGG | 0.315 | 0.949 | -0.396 | 0.852 | -0.819 | 1.66 | 0.941 | 1.19 | 0.0678 | 0.64
15 | CATACAGGGTCAGCTAGGCCAGTGTAGGGACGGC | 4.16 | 2.82 | -0.158 | 1.81 | 0.182 | 4.09 | 2.96 | 2.97 | 0.501 | 2.32
16 | GCAGACAGGTGAAACGCAGGTAACTCATGGTGGC | -0.174 | -0.103 | -0.708 | -0.224 | -1.24 | 0.901 | 0.886 | 0.443 | -0.0913 | 0.0978

Row | Sequence | PBM binding z-score [1] | PBM binding z-score [2] | PBM binding z-score [3] | PBM binding z-score [4] | PBM binding z-score [5] | PBM binding z-score [6] | PBM binding z-score [7] | PBM binding z-score [8] | PBM binding z-score [9] | PBM binding z-score [10]
17 | ATCTCGAGGTAAAGTTCAGTGAAAGATCGATAGA | 1.3 | 1.92 | 1.04 | 1.29 | 0.424 | 2.4 | 2.53 | 3.53 | 1.91 | 3.69
18 | AGTCAAAGTTCAGGACGAGGTAACTTAAAGCACG | 4.45 | 3.83 | 1.38 | 2.1 | 0.364 | 3.59 | 4.72 | 4.85 | 2.02 | 3.7
19 | TCGAGTAGGTTGCCAATGGGGCATTCAGCTTTCT | -0.454 | -0.408 | -0.785 | -0.313 | -0.788 | -0.0635 | -0.86 | 0.227 | 0.337 | 0.314
20 | GTACCCAGGTGAATAGGTCGTTGATGAGTAGGCG | 0.381 | 0.343 | -0.131 | 0.285 | -0.0749 | 1.59 | 1.34 | 1.25 | 0.309 | 0.972
21 | ATATGTAGGTTAGCTGGGTTCATTCAGACTAGGC | 1.75 | 4.53 | 2.19 | 2.2 | 0.361 | 3.76 | 4.18 | 3.74 | 1.75 | 2.89
22 | AGAATGAGGTGATACGTAGATCAGGGAAGAAAGT | 0.335 | -0.0138 | -0.435 | -0.252 | -0.444 | 1.52 | 1.16 | 1.16 | 0.448 | 0.958
23 | TATACAGGGTCAAAGGCCAGTGTACGAATGTCGA | 6.89 | 6.1 | 2.61 | 4.74 | 2.33 | 6.22 | 8.3 | 7.38 | 4.93 | 7.23
24 | CGAACTAGGTCCTCCAGGACAGTGAATACATTGA | -0.16 | -0.319 | -0.274 | -0.492 | -0.593 | 0.0563 | 0.755 | 0.537 | -0.117 | 0.278
25 | TCATATAGGTAAACAGGTCAAAGTCCGTAAGTTA | 2.74 | 3.19 | 2.04 | 3.12 | 0.433 | 4.55 | 5.08 | 5.37 | 4.97 | 5.43
26 | CCAACTAGGTCACAGAGGTCAAAGTCCGTGCGTA | 7.03 | 6.68 | 7.62 | 6.53 | 2.14 | 6.53 | 9.3 | 7.99 | 5.85 | 7.48
27 | CTCGAAAGGTCGGTCGAGGTGAGTATACGGATAA | 2.43 | 1.82 | -0.49 | 1.29 | -0.496 | 2.75 | 0.678 | 1.5 | 0.401 | 0.892
28 | GCTCGGAGGAAAAGGTCAGAGCTTTGTCCGTAGA | 2.6 | 3.37 | 0.256 | 2.58 | -0.596 | 3.83 | 2.82 | 4.46 | 1.36 | 4.22
29 | TCATATAGGTAAACAGGTGGAAGTCCGTAAGTTA | 0.72 | 0.64 | 0.229 | 0.692 | 0.0407 | 1.43 | 1.16 | 2.43 | 4.15 | 3.06
30 | CTACCAAGGTGGACAAGGTCGTTGATTACTATTC | 0.175 | 0.496 | 0.259 | 0.805 | -0.653 | 0.861 | 0.061 | 0.155 | -0.189 | -0.0308
31 | CCTATTAGTTGACCCTAAGGGCAACCGAAGCTCG | 4.38 | 3.57 | 1.02 | 3.56 | 1.04 | 4.53 | 1.6 | 3.34 | 0.981 | 2.19
32 | GCTCGTTGGTCAGTAAAAGGTCACACACCGGTCG | 3.94 | 4.86 | 5.11 | 4.22 | 1.19 | 4.89 | 3.34 | 4.93 | 2.81 | 4.52
